Experimental data reported in PubChem BioAssay (NCATS).
Records with an inconclusive call do not appear. Values without a mark were called inactive. Calls follow the shape of the dose curve; as a rule, active = well fitted cell-killing curve with a large enough effect; inconclusive = small, poorly fitted or top-dose-only effect, or effect the other way; inactive = no such curve, though single readings can be large or run the other way.

Experiment: qHTS assay to identify small molecule inhibitors of chordoma cells - UCH-1 (AID 1259355); also: nearly all actives have a fitted effect of over 55% in size
Settings: UCH-1 chordoma viability, CellTiter-Glo, 48 h, combination, with auranofin plus four topoisomerase inhibitors; series mostly up to 46.1 µM; activity, negative = inhibition: at the top concentration
Procedure, shortened: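 Seed 800 cells per well; incubate overnight at 37 C, 5% CO2. Add test compounds (15 concentrations), then the auranofin–topoisomerase-agent combination. Incubate 48hr, add CellTiter-Glo, wait 30min, read luminescence.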
% is scaled to controls: 0 for no effect and ±100 for the full control effect.

Row | SMILES | activity, negative = inhibition
1 | NCCc1ccn[nH]1 | -6.67% [at 20.6 µM]
2 | CCCCOc1cc(C(=O)NCCN(CC)CC)c2ccccc2n1 | -23.9% [at 20.6 µM]
3 | C#C[C@]1(OC(C)=O)CC[C@H]2[C@@H]3CCC4=C[C@@H](OC(C)=O)CC[C@@H]4[C@H]3CC[C@@]21C | -39.3%
4 | CC[C@@H](CO)NCCN[C@@H](CC)CO | -9.74% [at 20.6 µM]
5 | CN1CCN(CCCN2c3ccccc3Sc3ccc(S(=O)(=O)N(C)C)cc32)CC1 | -2.33% [at 20.6 µM]
6 | CCN1CCN(c2cc3c(cc2F)c(=O)c(C(=O)O)cn3C2CC2)CC1 | -14.6%
7 | Nc1cc(Cl)c(NC2=NCCN2)c(Cl)c1 | -11.8%
8 | CCC(NC(C)C)C(O)c1ccc(O)c(O)c1 (stereo unspecified) | 9.09%
9 | CCCCCCCCCCCCCCNCCO | -17.4%
10 | CCCOC(C(=O)OC1CCN(C)CC1)(c1ccccc1)c1ccccc1 | -9.98%
11 | CC(=O)Nc1c(I)cc(I)c(C(=O)O)c1I | -21.8%
12 | O=C(Nc1ccc(Cl)c(Cl)c1)C1CC1 | -15.7%
13 | C[C@@H]1CN(CCCn2c3ccccc3c3ccccc32)C[C@H](C)N1 | -23.7%
14 | O=C(N/N=C/c1ccccc1O)c1ccncc1 | -16.9%
15 | C[C@H]1[C@H](NC(=O)/C(=N/OC(C)(C)C(=O)O)c2csc(N)n2)C(=O)N1S(=O)(=O)O (stereo in doubt) | -5.61% [at 20.6 µM]
16 | CCCSS/C(CCO)=C(\C)N(C=O)Cc1cnc(C)nc1N | 5.12%
17 | CC1=C(C(=O)OC(C)C)C(c2cccc([N+](=O)[O-])c2)C(C(=O)OC2CN(C(c3ccccc3)c3ccccc3)C2)=C(N)N1 (stereo unspecified) | -26.9%
18 | O=C(O)CCCCC(=O)O | 7.37%

Row | SMILES | activity, negative = inhibition
19 | COc1cc(C(=S)N2CCOCC2)cc(OC)c1OC | -5.7%
20 | COc1cc(-c2ccc(=O)[nH]n2)ccc1OC(F)F | -19.6%
21 | CCN(CC)CCNC(=O)COc1ccc(Cl)cc1 | -17.6%
22 | CN(C/C=C/c1ccccc1)Cc1cccc2ccccc12 | -15.7%
23 | O=C(COc1ccc(Cl)cc1)N1CCN(Cc2ccc3c(c2)OCO3)CC1 | -4.03%
24 | C#C[C@]1(O)CC[C@H]2[C@@H]3CCc4cc(OC5CCCC5)ccc4[C@H]3CC[C@@]21C | -42.9%
25 | C#C[C@]1(O)CC[C@H]2[C@@H]3CCC4=CC(=O)CC[C@@H]4[C@H]3CC[C@@]21C | -3.64%
26 | Oc1ccc(Cl)c2cccnc12 | -14.9%
27 | COc1cccc(OC)c1C(=O)N[C@@H]1C(=O)N2[C@@H]1SC(C)(C)[C@@H]2C(=O)O | -8.62%
28 | C[C@]12CC[C@H]3[C@@H](CCC4=CC(=O)CC[C@@]43C)[C@@H]1CC[C@@H]2C(=O)CO | -25.7% [at 20.6 µM]
29 | O=C(O)c1cc2cc(Cc3cccnc3)ccc2o1 | 9.28%
30 | N[C@@H](Cc1cnc[nH]1)C(=O)O | -12.2%
31 | CO/N=C1\CN(c2nc3c(cc2F)c(=O)c(C(=O)O)cn3C2CC2)CC1CN (stereo unspecified) | -17.4%
32 | COc1cc2c(cc1OC)C(=O)C(CC1CCN(Cc3ccccc3)CC1)C2 (stereo unspecified) | -11.7%
33 | CC1(C)CCC(NC(=O)[C@@H](N)CCC(=O)O)CC1 | 21.6%
34 | Cc1c(C(N)=O)cc([N+](=O)[O-])cc1[N+](=O)[O-] | -12.1%
35 | O=C(OCC(O)CO)c1ccccc1Nc1ccnc2cc(Cl)ccc12 (stereo unspecified) | -23.2% [at 20.6 µM]
36 | Cc1c(F)c(N2CCNC(C)C2)cc2c1c(=O)c(C(=O)O)cn2C1CC1 (stereo unspecified) | -5.82%
